# Test results as given in PubChem BioAssay (EPA / NIEHS).
# Activity calls are given as the source filed them. The calls were made as follows: active = hit-call score of the fitted dose curve at least 0.9, where 1 is the maximum; inactive = score below 0.9.
# Columns and labels:
# [1] = ATG_CRE_CIS: Attagene CIS-FACTORIAL HepG2 Assay for human cAMP Responsive Element (CRE) binding protein 3 (AID 2282926); settings: HepG2 CRE cis-reporter, Attagene multiplexed mRNA; actives raise or lower the signal
# Outline: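 Multiplexed transcription-unit reporters transfected into HepG2; 24 h dosing; RT-PCR/capillary electrophoresis fluorescence read-out; bidirectional fit vs DMSO.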
# [2] = target: CCAAT/enhancer-binding protein beta (Homo sapiens) (UniProt P17676); test: ATG_C_EBP_CIS: Attagene CIS-FACTORIAL HepG2 Assay for human CCAAT/Enhancer Binding Protein (C/EBP) beta (AID 2282927); settings: HepG2 Attagene cis-factorial transcription factor reporter; actives raise or lower the signal
# Chain of CCAAT/enhancer-binding protein beta (Homo sapiens) (P17676 whole entry, looked up, the tested form may be a part): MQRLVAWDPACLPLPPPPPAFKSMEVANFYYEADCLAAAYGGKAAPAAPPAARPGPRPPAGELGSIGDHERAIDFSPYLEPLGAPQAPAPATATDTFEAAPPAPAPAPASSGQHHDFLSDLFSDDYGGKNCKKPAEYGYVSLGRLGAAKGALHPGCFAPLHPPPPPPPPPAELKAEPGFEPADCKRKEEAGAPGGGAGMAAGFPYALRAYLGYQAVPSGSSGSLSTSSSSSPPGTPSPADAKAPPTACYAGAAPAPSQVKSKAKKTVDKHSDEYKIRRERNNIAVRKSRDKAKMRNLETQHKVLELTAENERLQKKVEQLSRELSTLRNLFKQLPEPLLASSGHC
# Outline: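 Endogenous C/EBPb-driven reporter transcripts measured in transfected human HepG2 cells at 24 h via RT-PCR and capillary electrophoresis of labelled fragments. Activity fitted in both directions relative to DMSO baseline.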
# [3] = ATG_CMV_CIS: Attagene CIS-FACTORIAL HepG2 Assay for human CMV (Internal Marker) (AID 2282928); settings: HepG2 CMV promoter reporter, transcription factor profiling; actives raise or lower the signal;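 also: endpoint acts as a background internal control marker rather than a target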
# Outline: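 HepG2 cells transiently transfected with multiple cis-regulated reporter units; 24 h compound exposure. Reporter mRNA quantified by RT-PCR, 6-FAM primer-extension labeling, HpaI digestion and capillary electrophoresis; bidirectional fitting against DMSO baseline.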
# [4] = ATG_DR4_LXR_CIS: Attagene CIS-FACTORIAL HepG2 Assay for human Liver X Receptor (LXR), DR4 submotif (AID 2282929); settings: HepG2 Attagene DR4 cis-reporter, mRNA transcription; actives raise or lower the signal
# Outline: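 DR4 cis-reporter in HepG2, 24 h exposure. Detection: RT-PCR, 6-FAM labelling, CE fragment analysis. Endpoint fitted bidirectionally, DMSO = baseline.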
# [5] = target: Aryl hydrocarbon receptor (Homo sapiens) (UniProt P35869); test: ATG_Ahr_CIS: Attagene CIS-FACTORIAL HepG2 Assay for human Aryl Hydrocarbon Receptor (Ahr) (AID 2282930); settings: HepG2 AhR cis-factorial reporter transcription; actives raise or lower the signal
# Chain of Aryl hydrocarbon receptor (Homo sapiens) (P35869 whole entry, looked up): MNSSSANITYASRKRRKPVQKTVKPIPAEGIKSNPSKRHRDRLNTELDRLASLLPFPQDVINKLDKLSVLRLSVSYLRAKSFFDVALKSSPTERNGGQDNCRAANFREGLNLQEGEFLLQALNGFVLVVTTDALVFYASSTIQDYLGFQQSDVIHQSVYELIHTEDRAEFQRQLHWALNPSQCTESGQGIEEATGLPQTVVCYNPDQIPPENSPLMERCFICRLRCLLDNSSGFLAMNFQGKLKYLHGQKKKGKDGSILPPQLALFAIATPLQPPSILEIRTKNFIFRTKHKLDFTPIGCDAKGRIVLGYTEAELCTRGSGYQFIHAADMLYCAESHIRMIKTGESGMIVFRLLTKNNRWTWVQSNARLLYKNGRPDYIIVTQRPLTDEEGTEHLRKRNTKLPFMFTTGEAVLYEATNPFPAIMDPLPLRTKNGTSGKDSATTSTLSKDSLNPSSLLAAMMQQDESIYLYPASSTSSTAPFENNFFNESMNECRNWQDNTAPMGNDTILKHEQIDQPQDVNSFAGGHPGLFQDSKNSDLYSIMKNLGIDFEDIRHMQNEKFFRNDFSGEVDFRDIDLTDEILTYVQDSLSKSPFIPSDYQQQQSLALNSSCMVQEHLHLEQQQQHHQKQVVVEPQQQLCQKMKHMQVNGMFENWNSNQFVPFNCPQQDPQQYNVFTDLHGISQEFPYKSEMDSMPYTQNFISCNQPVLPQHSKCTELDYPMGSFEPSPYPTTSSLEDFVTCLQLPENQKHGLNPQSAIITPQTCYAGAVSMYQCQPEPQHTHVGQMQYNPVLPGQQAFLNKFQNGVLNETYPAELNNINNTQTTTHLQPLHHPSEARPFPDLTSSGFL
# Outline: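 Reporter mRNA levels, quantified by RT-PCR and fluorescent capillary electrophoresis, reflect endogenous AhR transcriptional activity in HepG2 cells carrying transfected cis-promoter reporter constructs. Readout at 24 h post-dose; gain or loss fitted against DMSO baseline.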
# [6] = ATG_AP_1_CIS: Attagene CIS-FACTORIAL HepG2 Assay for human Activator Protein 1 (AP-1) (AID 2282931); settings: HepG2 Attagene cis-factorial AP-1 reporter mRNA; actives raise or lower the signal
# Outline: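 Cis-regulated reporter units transiently expressed in HepG2 report endogenous transcription-factor activity. Signal: reporter mRNA at 24 h, via RT-PCR and fluorescent capillary electrophoresis. Endpoint derived by bidirectional fitting, DMSO as negative control.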
# [7] = ATG_AP_2_CIS: Attagene CIS-FACTORIAL HepG2 Assay for human Activator Protein 2 (AP-2) (AID 2282932); settings: HepG2 AP-2 cis-reporter, Attagene transcription factor profiling; actives raise or lower the signal
# Outline: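 Step one: transient transfection of HepG2 with reporter transcription units. Step two: 24 h chemical exposure. Step three: RNA extraction, RT-PCR, labelled fragment analysis by capillary electrophoresis; DMSO serves as baseline.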
# [8] = ATG_BRE_CIS: Attagene CIS-FACTORIAL HepG2 Assay for human Bone Morphogenetic Protein (BMP) Response Element (BRE) (AID 2282933); settings: HepG2 BMP response element reporter, Attagene transcription factor profiling; actives raise or lower the signal
# Outline: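 Gain- or loss-of-signal was derived by bidirectional fitting against DMSO controls. The signal came from reporter mRNA, measured by RT-PCR and capillary electrophoresis, in HepG2 cells transiently carrying multiple reporter units and dosed for 24 h.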
# [9] = target: Transcription factor E2F1 (Homo sapiens) (UniProt Q01094); test: ATG_E2F_CIS: Attagene CIS-FACTORIAL HepG2 Assay for human E2F Transcription Factor 1 (AID 2282935); settings: HepG2 Attagene cis-reporter, E2F reporter RNA transcripts; actives raise or lower the signal
# Chain of Transcription factor E2F1 (Homo sapiens) (Q01094 whole entry, looked up): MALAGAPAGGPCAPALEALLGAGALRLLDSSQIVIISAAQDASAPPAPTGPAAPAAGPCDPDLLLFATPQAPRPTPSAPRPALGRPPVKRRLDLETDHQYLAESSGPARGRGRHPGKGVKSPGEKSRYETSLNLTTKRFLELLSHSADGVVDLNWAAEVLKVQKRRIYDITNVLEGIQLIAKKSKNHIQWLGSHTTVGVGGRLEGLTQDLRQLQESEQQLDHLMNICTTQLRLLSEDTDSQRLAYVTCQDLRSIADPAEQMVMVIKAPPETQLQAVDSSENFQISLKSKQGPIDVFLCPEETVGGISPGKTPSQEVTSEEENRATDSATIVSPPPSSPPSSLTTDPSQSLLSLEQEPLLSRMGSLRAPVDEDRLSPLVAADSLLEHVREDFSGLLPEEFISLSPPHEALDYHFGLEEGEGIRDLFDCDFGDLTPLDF
# Outline: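 Total RNA from 24 h-treated, reporter-transfected HepG2 cells undergoes DNase I treatment, oligo(dT) reverse transcription, PCR and 6-FAM primer extension before capillary electrophoresis.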
# [10] = ATG_E_Box_CIS: Attagene CIS-FACTORIAL HepG2 Assay for human Enhancer Box (E-box) (AID 2282936); settings: HepG2 E-box cis-reporter transcription, actives raise or lower the signal
# Outline: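 DMSO served as negative control and baseline for bidirectional fitting. Human hepatoma HepG2 cells, transiently transfected with cis-reporter constructs, were dosed 24 h; reporter mRNA read by RT-PCR and capillary electrophoresis.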
# [11] = ATG_M_61_CIS: Attagene CIS-FACTORIAL HepG2 Assay for M61 Transcription Factor (Internal Marker) (AID 2282937); settings: HepG2 Attagene CIS-FACTORIAL M61 internal marker reporter; actives raise or lower the signal
# Outline: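 Background-control endpoint: HepG2 cells with cis-regulated reporter constructs, 24 h exposure, reporter mRNA detected via fluorescent primer extension and capillary electrophoresis; values from bidirectional fitting with DMSO baseline.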
# [12] = ATG_EGR_CIS: Attagene CIS-FACTORIAL HepG2 Assay for human Early Growth Response 1 (EGR1) (AID 2282938); settings: HepG2 Attagene CIS-FACTORIAL EGR reporter mRNA; actives raise or lower the signal
# Outline: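 Endpoint derived by bidirectional fitting versus DMSO vehicle. Method: cis-promoter reporter units transfected into HepG2, 24 h dosing, RNA isolation, RT-PCR with 6-FAM primer extension and HpaI digestion, then capillary electrophoresis fluorescence detection.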
# [13] = ATG_M_19_CIS: Attagene CIS-FACTORIAL HepG2 Assay for M19 Transcription Factor (Internal Marker) (AID 2282939); settings: HepG2 Attagene CIS-FACTORIAL M19 internal marker reporter; actives raise or lower the signal
# Outline: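 Following a 24 h exposure, RNA from transfected HepG2 cells was reverse-transcribed, PCR-amplified with reporter-specific primers, end-labelled with 6-FAM and HpaI-digested before capillary separation. Values represent gain or loss versus DMSO.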
# [14] = ATG_Ets_CIS: Attagene CIS-FACTORIAL HepG2 Assay for human Erythroblast Transformation Specific (ETS) (AID 2282941); settings: HepG2 ETS cis-reporter transcription, actives raise or lower the signal
# Outline: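 HepG2 cells transiently transfected with cis-promoter reporter transcription units were dosed for 24 h; reporter mRNA was measured by RT-PCR, 6-FAM primer extension, HpaI digestion and capillary electrophoresis, with bidirectional fitting against DMSO baseline.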
# [15] = target: Hepatocyte nuclear factor 3-beta (Homo sapiens) (UniProt Q9Y261); test: ATG_FoxA2_CIS: Attagene CIS-FACTORIAL HepG2 Assay for human Forkhead box A2 (FOXA2) (AID 2282942); settings: HepG2 cis-reporter transcription factor activity, 24 h; actives raise or lower the signal
# Chain of Hepatocyte nuclear factor 3-beta (Homo sapiens) (Q9Y261 whole entry, looked up): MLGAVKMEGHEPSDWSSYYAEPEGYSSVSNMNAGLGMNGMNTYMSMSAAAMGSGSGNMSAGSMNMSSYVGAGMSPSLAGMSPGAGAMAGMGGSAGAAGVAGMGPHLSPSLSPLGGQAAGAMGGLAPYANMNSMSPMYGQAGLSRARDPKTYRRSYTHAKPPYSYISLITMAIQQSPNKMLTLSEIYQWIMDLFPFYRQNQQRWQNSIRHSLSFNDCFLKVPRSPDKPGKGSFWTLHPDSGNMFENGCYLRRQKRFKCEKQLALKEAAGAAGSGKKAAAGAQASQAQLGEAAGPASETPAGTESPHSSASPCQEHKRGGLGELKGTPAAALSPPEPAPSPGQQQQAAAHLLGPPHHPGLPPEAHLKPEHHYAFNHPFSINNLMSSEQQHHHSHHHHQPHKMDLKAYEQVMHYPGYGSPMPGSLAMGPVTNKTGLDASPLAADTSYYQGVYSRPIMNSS
# Outline: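 Measured: reporter mRNA induction or loss in HepG2 transiently carrying multiple cis-regulated reporter units, 24 h after dosing. Quantified by RT-PCR plus capillary electrophoresis, normalised to DMSO.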
# [16] = ATG_FoxO_CIS: Attagene CIS-FACTORIAL HepG2 Assay for human Forkhead box O (FoxO) (AID 2282943); settings: HepG2 Attagene cis-reporter, FoxO element, mRNA; actives raise or lower the signal
# Outline: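 Endogenous transcription factor activity read from multiplexed cis-promoter reporter transcripts in transiently transfected HepG2, 24 h after dosing. Reporter RNA measured via RT-PCR plus capillary electrophoresis of FAM-labeled products; gain or loss relative to DMSO.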
# [17] = ATG_GATA_CIS: Attagene CIS-FACTORIAL HepG2 Assay for human GATA Binding Protein (AID 2282944); settings: HepG2 GATA cis-element reporter, Attagene multiplex mRNA; actives raise or lower the signal
# Outline: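 DMSO serves as negative control and baseline for bidirectional fitting of reporter mRNA changes. HepG2 cells bearing transiently transfected cis-promoter reporters were exposed 24 h; transcripts detected via RT-PCR and capillary electrophoresis.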
# [18] = ATG_GLI_CIS: Attagene CIS-FACTORIAL HepG2 Assay for human Zinc Finger Protein GLI1 (AID 2282945); settings: HepG2, Attagene cis-factorial reporter mRNA, GLI element; actives raise or lower the signal
# Outline: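 Bidirectional curve fits relative to DMSO, using reporter mRNA levels from RT-PCR plus capillary electrophoresis. Cells were HepG2 transiently carrying cis-regulated reporter constructs, harvested 24 h after dosing.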
compound,measurement,setting,value
C=CC(C)(O)CCC=C(C)CCC=C(C)C (stereo unspecified),AC50,[1],126 µM (active)
same,AC50,[2],137 µM (active)
same,AC50,[3],183 µM (active)
same,outcome,[4],inactive
same,AC50,[5],51 µM (active)
same,AC50,[6],154 µM (active)
same,AC50,[7],161 µM (active)
same,outcome,[8],inactive
same,outcome,[9],inactive
same,AC50,[10],131 µM (active)
same,AC50,[11],166 µM (active)
same,AC50,[12],100 µM (active)
same,AC50,[13],176 µM (active)
same,AC50,[14],164 µM (active)
same,outcome,[15],inactive
same,outcome,[16],inactive
same,outcome,[17],inactive
same,AC50,[18],178 µM (active)
CCCCCCCCCCC(CO)CCCCCCCC (stereo unspecified),outcome,[1],inactive
same,outcome,[2],inactive
same,outcome,[3],inactive
same,outcome,[4],inactive
same,outcome,[5],inactive
same,outcome,[6],inactive
same,outcome,[7],inactive
same,outcome,[8],inactive
same,outcome,[9],inactive
same,outcome,[10],inactive
same,outcome,[11],inactive
same,outcome,[12],inactive
same,outcome,[13],inactive
same,outcome,[14],inactive
same,outcome,[15],inactive
same,outcome,[17],inactive
same,outcome,[18],inactive
O=C(O)c1ccc(C(=O)O)cc1,outcome,[1],inactive
same,outcome,[2],inactive
same,outcome,[3],inactive
same,outcome,[4],inactive
same,outcome,[5],inactive
same,outcome,[6],inactive
same,outcome,[7],inactive
same,outcome,[8],inactive
same,outcome,[9],inactive
same,outcome,[10],inactive
same,outcome,[11],inactive
same,outcome,[12],inactive
same,outcome,[13],inactive
same,outcome,[14],inactive
same,outcome,[15],inactive
same,outcome,[17],inactive
same,outcome,[18],inactive
CC(C)[C@H]1CC[C@@H](C)CC1=O,outcome,[1],inactive
same,outcome,[2],inactive
same,outcome,[3],inactive
same,outcome,[4],inactive
same,outcome,[5],inactive
same,outcome,[6],inactive
same,outcome,[7],inactive
same,outcome,[8],inactive
same,outcome,[9],inactive
same,outcome,[10],inactive
same,outcome,[11],inactive
same,outcome,[12],inactive
same,outcome,[13],inactive
same,outcome,[14],inactive
same,outcome,[15],inactive
same,outcome,[16],inactive
same,outcome,[17],inactive
same,outcome,[18],inactive
CC1=CC(=O)NS(=O)(=O)O1,outcome,[1],inactive
same,outcome,[2],inactive
same,outcome,[3],inactive
same,outcome,[4],inactive
same,outcome,[5],inactive
same,outcome,[6],inactive
same,outcome,[7],inactive
same,outcome,[8],inactive
same,outcome,[9],inactive
same,outcome,[10],inactive
same,outcome,[11],inactive
same,outcome,[12],inactive
same,outcome,[13],inactive
same,outcome,[14],inactive
same,outcome,[15],inactive
same,outcome,[16],inactive
same,outcome,[17],inactive
same,outcome,[18],inactive
c1ccc2[nH]ccc2c1,outcome,[1],inactive
same,outcome,[2],inactive
same,outcome,[3],inactive
same,outcome,[4],inactive
same,AC50,[5],14.6 µM (active)
same,outcome,[6],inactive
same,outcome,[7],inactive
same,outcome,[8],inactive
same,outcome,[9],inactive
same,outcome,[10],inactive
same,outcome,[11],inactive
same,outcome,[12],inactive
same,outcome,[13],inactive
same,outcome,[14],inactive
same,outcome,[15],inactive
same,outcome,[16],inactive
same,outcome,[18],inactive
C=C(C)[C@@H]1CC[C@@H](C)C[C@@H]1O,outcome,[1],inactive
same,outcome,[2],inactive
same,outcome,[3],inactive
same,outcome,[4],inactive
same,outcome,[5],inactive
same,outcome,[6],inactive
same,outcome,[7],inactive
same,outcome,[8],inactive
same,outcome,[9],inactive
same,outcome,[10],inactive
same,outcome,[11],inactive
same,outcome,[12],inactive
same,outcome,[13],inactive
same,outcome,[14],inactive
same,outcome,[15],inactive
same,outcome,[16],inactive
same,outcome,[17],inactive
same,outcome,[18],inactive
CC(C)(C#N)c1cc(Cn2cncn2)cc(C(C)(C)C#N)c1,outcome,[1],inactive
same,outcome,[2],inactive
same,outcome,[3],inactive
same,outcome,[4],inactive
same,outcome,[5],inactive
same,outcome,[6],inactive
same,outcome,[7],inactive
same,outcome,[8],inactive
same,outcome,[9],inactive
same,outcome,[10],inactive
same,outcome,[11],inactive
same,outcome,[12],inactive
same,outcome,[13],inactive
same,outcome,[14],inactive
same,outcome,[15],inactive
same,outcome,[16],inactive
same,outcome,[17],inactive
same,outcome,[18],inactive
